# Assays:
# Test in all cases: PBM binding z-score (relative to random genomic background probes); higher = stronger binding; sequences stand for … in GC…GCGATTGACAGCGTAGAATGAAGG
# [1] = test system: PPARg:RXRa DBDmut IVT, anti-RXR (DBD mutation: RXRa K156A/R161A, NR concentration 270 nM, RXRa partner concentration 90 nM)
# How it was run: (§1)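 Scanned fluorescence from custom Agilent 4×180K protein-binding microarrays was regression-normalized. Binding z-scores use random background probes as reference. Ligand-free nuclear receptor dimers were incubated on the arrays for 1 h and detected with antibodies against each partner (one per run).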
# [2] = test system: PPARg:RXRa IVT, anti-PPARg (NR concentration 270 nM, RXRa partner concentration 90 nM)
# How it was run: as §1
# [3] = test system: PPARg DBDmut:RXRa IVT, anti-PPARg (DBD mutation: PPARg1 K132A/R137A, NR concentration 270 nM, RXRa partner concentration 90 nM)
# How it was run: as §1
# [4] = test system: PPARg DBDmut IVT, anti-PPARg (DBD mutation: PPARg1 K132A/R137A, NR concentration 270 nM)
# How it was run: as §1
# [5] = test system: PPARg homodimer (NR concentration 180 nM)
# How it was run: as §1
# [6] = test system: PXR:RXRa (NR concentration 270 nM, RXRa partner concentration 90 nM)
# How it was run: as §1
# [7] = test system: PXR homodimer (NR concentration 270 nM)
# How it was run: as §1
# [8] = test system: RARa homodimer (NR concentration 270 nM)
# How it was run: as §1
# [9] = test system: RARb:RXRa (NR concentration 270 nM, RXRa partner concentration 90 nM)
# How it was run: as §1
# [10] = test system: RARa:RXR (NR concentration 270 nM, RXRa partner concentration 90 nM)
# How it was run: as §1
Sequence,PBM binding z-score [1],PBM binding z-score [2],PBM binding z-score [3],PBM binding z-score [4],PBM binding z-score [5],PBM binding z-score [6],PBM binding z-score [7],PBM binding z-score [8],PBM binding z-score [9],PBM binding z-score [10]
CTCGAAAGGTCGAGCTCAGGTGAGTATACCAAAC,0.787,1.71,1.15,0.22,2.06,2.86,-0.325,0.256,4.2,–
ATCGAAAGGTCGTCGAGGTGAGTATACACCGTTT,0.528,2.3,0.899,0.213,1.6,–,1.15,0.174,3.89,3.81
CGTCCAAGGTCAGAGAGGTCATTGAATGCCGAGT,2.72,3.6,0.144,-1.01,2.82,–,13.6,0.848,–,6.68
ATATGTAGGATATCGGGTCATTCAGTTTGCGCAT,3.29,4.09,1.47,1.41,1.07,–,4.53,1.03,1.66,2.53
TCATATAGGTCAAAGGTGAAAGTCGGTGTGGTAA,8.06,7.84,1.77,2.53,3.28,5.31,1.13,1.6,4.89,–
ATATGTAGGTTACATCCGGGTCATTCTGGCTATG,7.39,7.49,2.61,2.66,1.91,–,0.712,0.96,2.21,3.04
GATAAAGGGTCAGCTAGAGGCCAGAGTATGGAAA,2.27,2.89,0.542,-0.0188,3.27,–,-0.0592,1.02,5.21,4.78
CGTCCAAGGTCAATGCTAGGTCACTGAAAGCATT,3.52,4.42,0.503,0.266,8.59,5.45,2.08,2.19,5.33,–
TCTCGGAGGACACGAAAGGGCAGAGCTCGACATC,1.43,0.279,-1.54,-1.04,-0.108,–,-0.585,-0.203,2.42,0.468
ATCGAAAGGTCGAAGGTGAGTCTACCCACCCGAA,0.133,2.34,0.449,0.43,1.56,–,0.264,-0.143,3.74,4.57
CCTAGTTGGTCAAGGTAACACACGCTATAGGTAC,1.65,1.92,0.633,0.573,1.25,–,0.51,1.13,1.26,0.946
CGCCCAAGGTCAGCAGGTCAGTGAAAGCGACGTG,2.94,3.56,0.803,-0.776,3.74,–,0.324,1.97,5.18,5.15
CAATCTAGGTCACAGAGGTCAAAGTCCGTGCGTA,9.1,9.25,7.18,5.24,7.14,–,11.9,3.61,5.46,7.89

# Reference: the supplement of paper PMC6555819
